Targets with a hit are over-represented here; the source holds about 7,900 in all. About 0.6% of all pairs of compound and target were hits. Values without a mark were called inactive.
Columns and labels:
Experiment in all cases: log2 fold change, soluble protein after heating vs DMSO (PISA); higher = thermal stabilisation; K562 cells, 10 uM, 30 min; active = over 0.2 and 3.5 SD of the protein, either way, in both replicates (recomputed)
[1] = compound: CC[C@@H]1C(=O)N(C)c2cnc(Nc3ccc(C(=O)NC4CCN(C)CC4)cc3OC)nc2N1C1CCCC1
Procedure, shortened: (§1)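 Soluble protein was quantified by TMTpro 16plex LC-MS/MS after channel sums were equalised. It was obtained as the supernatant after 21,000xg for 90 min from pooled aliquots of K562 cells (2×10^6 cells/mL, 10 μM compound, 30 min) heated for 3 min across 48°C-58°C and extracted in PBS with 0.5% NP-40 at 4°C. Thermal stability values are relative to control samples and come from duplicates. They are given as log2 fold changes.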

volasertib = compound: CC[C@@H]1C(=O)N(C)c2cnc(Nc3ccc(C(=O)N[C@H]4CC[C@H](N5CCN(CC6CC6)CC5)CC4)cc3OC)nc2N1C(C)C [volasertib]
Procedure, shortened: as §1

[2] = compound: CC[C@H](C)N1C=C(C2=C(C=C(C=C21)C3=CN=C(C=C3)N4CCNCC4)C(=O)NCC5=C(C=C(NC5=O)C)C)C
Procedure, shortened: as §1

epoxomicin = compound: CC[C@H](C)[C@@H](C(=O)N[C@@H]([C@@H](C)O)C(=O)N[C@@H](CC(C)C)C(=O)[C@]1(CO1)C)NC(=O)[C@H]([C@@H](C)CC)N(C)C(=O)C [epoxomicin]
Procedure, shortened: as §1

[3] = compound: CCn1c(C(=O)N(C2CC2)C2CC2)cc2c3c(ncn3C)c(Nc3cc(C)n(C)n3)nc21
Procedure, shortened: as §1

[4] = compound: CCn1cc(-c2ccnc3[nH]c(-c4cccc(CN(C)C)c4)cc23)c(-c2ccc(NC(=O)N(C)C)cc2)n1
Procedure, shortened: as §1

[5] = compound: CN(C)CC(=O)Nc1ccc2[nH]c(=O)c3ccccc3c2c1
Procedure, shortened: as §1

rosiglitazone = compound: CN(CCOC1=CC=C(C=C1)C[C@H]2C(=O)NC(=O)S2)C3=CC=CC=N3 (racemic) [rosiglitazone]
Procedure, shortened: as §1

[6] = compound: CN1C2=C(C3=C1C(=O)N(N=C3)CC4=CC(=CC=C4)N)SC(=C2)S(=O)C
Procedure, shortened: as §1

[7] = compound: CN1CCC(CNc2ccc3ncc(-c4cccc(OC(F)(F)F)c4)n3n2)CC1
Procedure, shortened: as §1

saracatinib = compound: CN1CCN(CCOc2cc(OC3CCOCC3)c3c(Nc4c(Cl)ccc5c4OCO5)ncnc3c2)CC1 [saracatinib]
Procedure, shortened: as §1

sotrastaurin = compound: CN1CCN(c2nc(C3=C(c4c[nH]c5ccccc45)C(=O)NC3=O)c3ccccc3n2)CC1 [sotrastaurin]
Procedure, shortened: as §1

alvocidib = compound: CN1CC[C@H](c2c(O)cc(O)c3c(=O)cc(-c4ccccc4Cl)oc23)[C@H](O)C1 [alvocidib]
Procedure, shortened: as §1

Tubastatin A = compound: CN1CCc2c(c3ccccc3n2Cc2ccc(C(=O)NO)cc2)C1 [Tubastatin A]
Procedure, shortened: as §1

[8] = compound: CNC(=O)C1=CC=CC=C1NC2=NC(=NC=C2Cl)NC3=C(C=C(C=C3)N4CCOCC4)OC
Procedure, shortened: as §1

defactinib = compound: CNC(=O)c1ccc(Nc2ncc(C(F)(F)F)c(NCc3nccnc3N(C)S(C)(=O)=O)n2)cc1 [defactinib]
Procedure, shortened: as §1

rucaparib = compound: CNCc1ccc(-c2[nH]c3cc(F)cc4c3c2CCNC4=O)cc1 [rucaparib]
Procedure, shortened: as §1

[9] = compound: CNc1nc(-c2ccc3c(N)n[nH]c3c2)cc(N2C[C@@H](C(=O)NC3CCCCC3)CC[C@H]2C)n1
Procedure, shortened: as §1

encorafenib = compound: COC(=O)N[C@@H](C)CNc1nccc(-c2cn(C(C)C)nc2-c2cc(Cl)cc(NS(C)(=O)=O)c2F)n1 [encorafenib]
Procedure, shortened: as §1

[10] = compound: COC(=O)[C@H](CCSC)NC(=O)C1=C(C=C(C=C1)NC[C@H](CS)N)C2=CC=CC=C2
Procedure, shortened: as §1

Sequence of UniProt Q96D46 (Q96D46 whole entry, looked up): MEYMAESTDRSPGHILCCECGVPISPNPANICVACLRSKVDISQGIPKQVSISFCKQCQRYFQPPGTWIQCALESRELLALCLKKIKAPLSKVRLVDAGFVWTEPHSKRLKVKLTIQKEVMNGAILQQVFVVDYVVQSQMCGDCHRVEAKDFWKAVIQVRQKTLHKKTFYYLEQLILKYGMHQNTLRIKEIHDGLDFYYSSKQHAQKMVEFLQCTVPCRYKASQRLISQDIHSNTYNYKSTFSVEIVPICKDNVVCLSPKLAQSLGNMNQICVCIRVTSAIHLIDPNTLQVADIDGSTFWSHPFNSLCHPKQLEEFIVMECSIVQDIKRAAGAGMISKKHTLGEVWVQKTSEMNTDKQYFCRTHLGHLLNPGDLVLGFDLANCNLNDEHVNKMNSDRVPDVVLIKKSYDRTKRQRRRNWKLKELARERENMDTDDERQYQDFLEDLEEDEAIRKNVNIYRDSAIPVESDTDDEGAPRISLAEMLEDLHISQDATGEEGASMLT
Sequence of UniProt Q8N543 (Q8N543 whole entry, looked up): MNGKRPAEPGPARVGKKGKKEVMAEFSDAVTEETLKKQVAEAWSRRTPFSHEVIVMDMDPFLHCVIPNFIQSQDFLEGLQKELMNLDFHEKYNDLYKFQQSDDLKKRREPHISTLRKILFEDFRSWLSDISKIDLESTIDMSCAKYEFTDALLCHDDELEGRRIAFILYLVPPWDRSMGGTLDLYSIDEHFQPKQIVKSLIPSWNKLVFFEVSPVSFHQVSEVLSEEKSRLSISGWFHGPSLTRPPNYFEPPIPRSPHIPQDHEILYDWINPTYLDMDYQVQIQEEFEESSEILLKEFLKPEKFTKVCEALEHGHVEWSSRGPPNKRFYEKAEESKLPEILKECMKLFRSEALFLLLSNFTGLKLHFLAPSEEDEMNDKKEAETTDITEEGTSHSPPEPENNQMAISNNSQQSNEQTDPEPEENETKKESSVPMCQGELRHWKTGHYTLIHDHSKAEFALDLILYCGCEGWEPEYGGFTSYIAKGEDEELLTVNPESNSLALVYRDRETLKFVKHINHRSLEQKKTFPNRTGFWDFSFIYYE
Sequence of UniProt Q9UMY1 (Q9UMY1 whole entry, looked up): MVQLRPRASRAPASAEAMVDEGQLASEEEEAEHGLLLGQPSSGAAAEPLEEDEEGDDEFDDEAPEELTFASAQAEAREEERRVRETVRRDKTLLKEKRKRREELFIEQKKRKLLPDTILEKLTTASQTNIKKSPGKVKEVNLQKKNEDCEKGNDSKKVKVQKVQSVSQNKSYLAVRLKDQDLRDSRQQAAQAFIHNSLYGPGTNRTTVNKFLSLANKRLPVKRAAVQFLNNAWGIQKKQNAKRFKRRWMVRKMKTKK
Sequence of UniProt Q8N4C8 (Q8N4C8 whole entry, looked up): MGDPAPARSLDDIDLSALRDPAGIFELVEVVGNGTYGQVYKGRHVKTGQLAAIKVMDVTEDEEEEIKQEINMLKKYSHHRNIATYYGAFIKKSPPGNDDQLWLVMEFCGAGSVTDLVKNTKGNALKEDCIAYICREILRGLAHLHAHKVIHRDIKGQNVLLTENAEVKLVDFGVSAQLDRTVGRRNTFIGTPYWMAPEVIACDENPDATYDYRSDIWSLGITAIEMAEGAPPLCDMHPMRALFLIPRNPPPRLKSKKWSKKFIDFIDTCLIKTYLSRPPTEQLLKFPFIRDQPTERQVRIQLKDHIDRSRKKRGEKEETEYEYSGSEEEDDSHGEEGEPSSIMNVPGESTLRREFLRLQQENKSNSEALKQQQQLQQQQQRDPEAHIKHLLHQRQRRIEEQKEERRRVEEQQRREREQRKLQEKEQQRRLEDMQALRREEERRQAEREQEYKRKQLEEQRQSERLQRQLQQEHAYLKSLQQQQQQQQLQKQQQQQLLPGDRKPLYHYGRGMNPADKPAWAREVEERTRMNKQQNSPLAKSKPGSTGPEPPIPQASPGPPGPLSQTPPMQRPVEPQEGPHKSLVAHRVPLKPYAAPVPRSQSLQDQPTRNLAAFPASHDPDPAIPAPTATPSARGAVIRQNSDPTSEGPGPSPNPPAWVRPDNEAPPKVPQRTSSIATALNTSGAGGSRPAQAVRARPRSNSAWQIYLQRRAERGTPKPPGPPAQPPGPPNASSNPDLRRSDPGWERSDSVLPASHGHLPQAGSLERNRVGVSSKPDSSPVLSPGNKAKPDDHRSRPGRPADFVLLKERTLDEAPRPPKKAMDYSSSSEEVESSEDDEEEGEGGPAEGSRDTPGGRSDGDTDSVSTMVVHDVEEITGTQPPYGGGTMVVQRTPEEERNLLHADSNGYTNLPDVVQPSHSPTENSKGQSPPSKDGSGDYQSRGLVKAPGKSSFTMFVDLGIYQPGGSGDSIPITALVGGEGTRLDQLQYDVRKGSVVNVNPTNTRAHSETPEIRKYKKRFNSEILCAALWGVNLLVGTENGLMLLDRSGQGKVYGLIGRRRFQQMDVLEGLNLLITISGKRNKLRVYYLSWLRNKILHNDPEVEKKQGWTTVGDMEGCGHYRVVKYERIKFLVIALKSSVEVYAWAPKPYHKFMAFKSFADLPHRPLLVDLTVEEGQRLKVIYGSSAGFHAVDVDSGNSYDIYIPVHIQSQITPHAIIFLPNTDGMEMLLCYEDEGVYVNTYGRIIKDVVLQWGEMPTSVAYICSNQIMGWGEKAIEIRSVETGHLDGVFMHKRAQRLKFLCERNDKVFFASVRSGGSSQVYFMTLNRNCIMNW
Sequence of UniProt Q16621 (Q16621 whole entry, looked up): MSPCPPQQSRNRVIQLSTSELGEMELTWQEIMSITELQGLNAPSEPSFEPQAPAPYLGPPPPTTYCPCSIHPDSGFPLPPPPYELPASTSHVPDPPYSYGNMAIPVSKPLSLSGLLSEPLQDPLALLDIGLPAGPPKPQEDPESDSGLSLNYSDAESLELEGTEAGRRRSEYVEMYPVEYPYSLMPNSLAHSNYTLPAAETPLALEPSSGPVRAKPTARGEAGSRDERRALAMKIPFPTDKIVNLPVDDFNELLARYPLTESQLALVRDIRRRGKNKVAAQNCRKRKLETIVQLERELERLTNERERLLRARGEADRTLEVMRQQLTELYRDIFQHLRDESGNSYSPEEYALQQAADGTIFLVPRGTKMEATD
Sequence of UniProt P46934 (P46934 whole entry, looked up): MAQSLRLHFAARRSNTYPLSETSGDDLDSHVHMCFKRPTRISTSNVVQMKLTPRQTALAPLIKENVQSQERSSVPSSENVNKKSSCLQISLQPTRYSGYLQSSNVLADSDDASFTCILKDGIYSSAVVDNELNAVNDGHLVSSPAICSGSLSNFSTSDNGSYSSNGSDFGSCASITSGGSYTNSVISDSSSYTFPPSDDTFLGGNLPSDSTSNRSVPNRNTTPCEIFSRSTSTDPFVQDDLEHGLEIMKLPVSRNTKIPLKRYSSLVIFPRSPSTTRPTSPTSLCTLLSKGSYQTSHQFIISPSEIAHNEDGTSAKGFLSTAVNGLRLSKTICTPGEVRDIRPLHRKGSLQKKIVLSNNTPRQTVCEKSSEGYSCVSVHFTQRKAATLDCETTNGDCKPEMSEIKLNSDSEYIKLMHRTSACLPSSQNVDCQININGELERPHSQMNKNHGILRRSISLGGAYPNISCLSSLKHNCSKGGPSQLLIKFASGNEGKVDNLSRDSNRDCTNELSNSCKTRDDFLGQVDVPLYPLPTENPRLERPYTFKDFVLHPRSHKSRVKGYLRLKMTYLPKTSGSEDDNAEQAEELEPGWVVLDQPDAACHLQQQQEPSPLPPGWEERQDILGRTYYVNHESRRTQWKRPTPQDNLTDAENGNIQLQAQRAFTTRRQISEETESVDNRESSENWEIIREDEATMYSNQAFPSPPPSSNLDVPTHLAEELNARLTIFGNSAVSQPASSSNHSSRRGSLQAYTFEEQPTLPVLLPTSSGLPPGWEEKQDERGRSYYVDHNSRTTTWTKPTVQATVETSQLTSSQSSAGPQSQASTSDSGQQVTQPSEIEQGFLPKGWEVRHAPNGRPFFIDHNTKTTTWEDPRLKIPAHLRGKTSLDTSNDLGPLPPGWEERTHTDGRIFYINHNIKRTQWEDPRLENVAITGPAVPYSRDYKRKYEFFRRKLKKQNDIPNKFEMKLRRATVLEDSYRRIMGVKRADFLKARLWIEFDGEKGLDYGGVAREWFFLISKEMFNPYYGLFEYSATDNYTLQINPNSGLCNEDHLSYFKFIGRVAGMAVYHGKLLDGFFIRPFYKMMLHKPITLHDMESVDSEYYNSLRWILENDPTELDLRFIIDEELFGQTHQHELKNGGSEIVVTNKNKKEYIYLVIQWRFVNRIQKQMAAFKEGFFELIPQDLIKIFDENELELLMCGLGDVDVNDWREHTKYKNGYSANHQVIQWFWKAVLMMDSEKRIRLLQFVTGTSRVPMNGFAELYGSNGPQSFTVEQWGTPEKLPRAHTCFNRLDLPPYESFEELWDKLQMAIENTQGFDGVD
Sequence of UniProt Q86WQ0 (Q86WQ0 whole entry, looked up): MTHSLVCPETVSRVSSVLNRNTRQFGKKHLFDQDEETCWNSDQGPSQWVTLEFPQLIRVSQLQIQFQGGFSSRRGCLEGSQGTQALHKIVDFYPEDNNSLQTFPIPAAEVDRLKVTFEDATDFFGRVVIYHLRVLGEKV
Sequence of UniProt Q5TFE4 (Q5TFE4 whole entry, looked up): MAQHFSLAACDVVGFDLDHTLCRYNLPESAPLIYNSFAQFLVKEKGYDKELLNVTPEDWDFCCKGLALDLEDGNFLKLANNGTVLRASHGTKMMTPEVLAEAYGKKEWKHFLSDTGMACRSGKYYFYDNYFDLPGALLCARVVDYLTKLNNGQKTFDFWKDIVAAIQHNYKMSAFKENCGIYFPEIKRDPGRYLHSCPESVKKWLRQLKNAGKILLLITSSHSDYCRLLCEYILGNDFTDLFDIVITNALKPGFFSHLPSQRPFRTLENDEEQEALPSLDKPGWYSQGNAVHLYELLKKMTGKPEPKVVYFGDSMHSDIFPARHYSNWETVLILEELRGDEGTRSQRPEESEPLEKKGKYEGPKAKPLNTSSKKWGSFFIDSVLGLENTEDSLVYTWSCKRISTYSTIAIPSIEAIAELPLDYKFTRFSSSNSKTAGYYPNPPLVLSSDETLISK

| Target | log2 fold change [1] | log2 fold change (volasertib) | log2 fold change [2] | log2 fold change (epoxomicin) | log2 fold change [3] | log2 fold change [4] | log2 fold change [5] | log2 fold change (rosiglitazone) | log2 fold change [6] | log2 fold change [7] | log2 fold change (saracatinib) | log2 fold change (sotrastaurin) | log2 fold change (alvocidib) | log2 fold change (Tubastatin A) | log2 fold change [8] | log2 fold change (defactinib) | log2 fold change (rucaparib) | log2 fold change [9] | log2 fold change (encorafenib) | log2 fold change [10] |
| --- | --- | --- | --- | --- | --- | --- | --- | --- | --- | --- | --- | --- | --- | --- | --- | --- | --- | --- | --- | --- |
| NR2C2AP isoform 2 (UniProt Q86WQ0) | -0.108 | -0.061 | -0.018 | 0.023 | -0.055 | 0.018 | 0 | 0.039 | -0.223 | -0.152 | 0.086 | 0.018 | -0.089 | 0.099 | 0.027 | -0.106 | -0.031 | 0.073 | -0.048 | -0.115 |
| NFE2 (UniProt Q16621) | -0.136 | -0.227 | 0.018 | 0.173 | 0.012 | 0.084 | 0.273 | 0 | -0.015 | -0.145 | 0.011 | -0.096 | -0.182 | 0.093 | -0.025 | -0.037 | -0.075 | -0.065 | 0.018 | -0.06 |
| NSUN2 (UniProt Q08J23) | -0.182 | -0.286 | 0.051 | -0.044 | 0.017 | -0.044 | 0.009 | 0.029 | 0.025 | -0.131 | 0.008 | -0.243 | -0.328 (active) | -0.008 | -0.081 | -0.281 (active) | -0.021 | -0.083 | 0.004 | 0.009 |
| OGFOD1 (UniProt Q8N543) | 0.049 | 0.038 | -0.025 | 0.042 | 0.007 | -0.013 | -0.022 | 0.059 | -0.022 | -0.051 | 0.007 | 0.024 | -0.026 | -0.163 | 0.012 | -0.027 | -0.051 | -0.028 | -0.028 | 0.041 |
| NEDD4 isoform 4 (UniProt P46934) | -0.102 | -0.521 (active) | 0.008 | 0.008 | 0 | -0.031 | 0.015 | 0.065 | -0.01 | 0.049 | 0.116 | -0.026 | -0.09 | 0.037 | 0.041 | -0.108 | -0.099 | -0.026 | 0.049 | -0.009 |
| NOL7 (UniProt Q9UMY1) | 0.226 | 0.417 | -0.086 | -0.338 | -0.019 | 0.232 | -0.123 | -0.154 | 0.316 | 0.237 | -0.057 | 0.017 | 0.379 | 0.161 | 0.032 | 0.303 | 0.312 | 0.098 | 0.1 | -0.042 |
| OXR1 (UniProt Q8N573) | -0.052 | -0.071 | 0.035 | -0.013 | 0.006 | 0.026 | 0.062 | 0.005 | -0.033 | -0.257 (active) | -0.039 | -0.049 | -0.011 | 0.008 | -0.038 | -0.059 | -0.014 | -0.063 | 0 | 0.003 |
| MINK1 (UniProt Q8N4C8) | -0.01 | -0.149 | 0.056 | -0.009 | -0.011 | -0.069 | -0.035 | 0.011 | -0.004 | -0.137 | -0.052 | -0.009 | -0.027 | -0.015 | -0.007 | -0.069 | -0.033 | -0.029 | 0.044 | 0.012 |
| NUMB (UniProt P49757) | -0.017 | 0.057 | 0.02 | -0.013 | 0.009 | -0.045 | -0.024 | 0.053 | -0.007 | -0.202 | 0.033 | -0.266 (active) | -0.095 | -0.014 | -0.027 | -0.044 | 0.01 | 0.065 | 0.081 | 0 |
| NT5DC1 (UniProt Q5TFE4) | 0.165 | 0.051 | -0.026 | 0.045 | 0.015 | -0.054 | 0.014 | 0.008 | -0.037 | -0.063 | -0.012 | 0.026 | -0.049 | 0 | 0.115 | -0.004 | -0.057 | -0.058 | -0.029 | 0.037 |
| NMD3 (UniProt Q96D46) | 0.103 | 0.151 | -0.009 | 0.042 | -0.029 | -0.163 | 0.04 | 0.064 | -0.138 | 0.114 | 0.043 | 0.02 | -0.012 | 0.07 | 0.088 | 0.06 | -0.181 | 0.003 | 0.028 | -0.052 |
| MRPS17 (UniProt Q9Y2R5) | -0.111 | -0.018 | 0.022 | -0.043 | -0.059 | 0.043 | 0.069 | 0.057 | 0.022 | -0.016 | -0.017 | -0.138 | 0.002 | 0.072 | 0.105 | 0.096 | 0.185 | 0.096 | 0.016 | -0.047 |
| NUP210 (UniProt Q8TEM1) | -0.001 | -0.12 | 0 | 0.03 | 0.002 | -0.053 | 0.03 | 0.03 | -0.026 | -0.348 (active) | 0.017 | -0.019 | -0.04 | -0.003 | -0.147 | -0.021 | -0.039 | -0.07 | 0.027 | -0.035 |
| NDUFB10 (UniProt O96000) | -0.008 | 0.056 | -0.007 | 0.001 | 0 | 0.03 | -0.005 | 0.013 | -0.043 | -0.237 (active) | -0.027 | 0.008 | -0.013 | -0.022 | -0.012 | -0.016 | 0.012 | -0.004 | -0.005 | -0.029 |
| MRPS6 (UniProt P82932) | -0.015 | -0.045 | 0.03 | -0.012 | -0.06 | -0.067 | 0.09 | 0.072 | -0.021 | 0.027 | -0.197 | -0.058 | -0.036 | 0.011 | -0.003 | -0.023 | 0.056 | 0.092 | 0.016 | -0.126 |
| NDUFS4 (UniProt O43181) | 0.052 | 0.074 | -0.037 | -0.025 | -0.007 | 0.071 | -0.079 | -0.046 | 0.033 | -0.013 | 0.117 | 0.1 | 0.049 | -0.082 | -0.025 | 0.035 | 0.011 | -0.074 | -0.051 | 0.079 |

Reference: the supplement of paper PMC10849652
